Records with an inconclusive call do not appear. Unmarked numbers belong to inactive results. Calls of active or inactive are those of the source. Calls come from the whole dose curve; as a rule, active = well fitted cell-killing curve with a large enough effect; inconclusive = small, poorly fitted or top-dose-only effect, or effect the other way; inactive = no such curve, though single readings can be large or run the other way. Peptide text beside a SMILES is read from it. * marks the point of attachment. Cbz = O=C(OCc1ccccc1)*
Potency is the fitted concentration of half-maximal effect.

The assay in a line: Quantitative highthroughput screen to assess conditional lethalithy of SEM cells grown in RPMI1640 with dialyzed fetal bovine serum (RPMI+ds) (AID 1963884).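 For viability: 100% = DMSO control wells and 0% = empty wells without cells.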 Note: nearly all actives have a fitted effect of over 35% in size. As to conditions: SEM B-ALL cells, RPMI+dialyzed FBS, CellTiter-Glo viability, 48 h; series mostly up to 45.8 µM; viability: at the top concentration. In a few lines:
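Each medium arm—HPLM with 10% dialyzed FBS, or RPMI1640 with 5 mM glucose and 10% untreated or dialyzed FBS—was screened against an 11-point, 3-fold compound titration for 48 h at 37 °C, with CellTiter-Glo luminescence as endpoint.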
In general, viability refers to a read-out of living cells in per cent, often relative to untreated cells. As for `O=C1N(c2ccccc2)c2ccccc2C1(Cc1ccncc1)Cc1ccncc1`, the “viability” value was 98.6%.
Consider `OC(Cn1cncn1)(Cn1cncn1)c1ccc(F)cc1F`, for which the “viability” value was 104%.
Regarding `Cc1nc(N)ncc1-c1nc(N2CCOCC2)c2sc(C(C)(C)O)cc2n1`, the Potency is 0.0743 µM (active).
For the compound `CCCCCCCCCCCCCC(=O)N[C@H](CO)[C@H](O)c1ccc([N+](=O)[O-])cc1`, the Potency is 1.32 µM (active).
Regarding `CN1CCN(CCCN2c3ccccc3Sc3ccc(C(F)(F)F)cc32)CC1`, the “viability” value is 90.3%.
With `O=C(Nc1cccc(Cl)c1)Nc1ncc(CCNc2ncnc3ccsc23)s1`, the Potency was 0.209 µM (active).
With `O=C(O)Cc1cccc(OCCCN(Cc2cccc(C(F)(F)F)c2Cl)CC(c2ccccc2)c2ccccc2)c1`, the “viability” value was 101%.
`COc1ccc(C2CNC(=O)C2)cc1OC1CCCC1` (centres undefined): the “viability” value was 106%.
Consider `CC(C)c1cnn2c(NCc3ccccc3)cc(N[C@@H](CO)[C@H](O)CO)nc12`, for which the Potency was 0.743 µM (active).
`CC(C)C[C@@H](C=O)NC(=O)[C@H](CC(C)C)NC(=O)[C@H](CC(C)C)NC(=O)OCc1ccccc1` (Cbz-Leu-Leu-Leu-aldehyde): the Potency was 0.743 µM (active).
On to `CN1CCN(Cc2ccc(NC(=O)Nc3ccc(Oc4cc(NC(=O)C5CC5)ncn4)cc3)cc2C(F)(F)F)CC1`, for which the Potency is 0.0083 µM (active).
On to `Cc1cc(Nc2ncc(Cl)c(Nc3ccccc3S(=O)(=O)C(C)C)n2)c(OC(C)C)cc1C1CCNCC1`, for which the Potency was 16.6 µM (active).
Take `CC(C)Oc1cc(Nc2nc(N[C@@H](C)c3ccc(F)cn3)ncc2Cl)[nH]n1`: the Potency is 0.332 µM (active).
On to `Cc1ccn(-c2ccc(-c3ncco3)cc2)c(=O)c1-c1ccc2nc(N)ncc2c1`, for which the Potency is 1.87 µM (active).
